# Laboratory results: publication PMC5540273 (PLoS ONE, 2017)
# System: KIT
# 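Also: kd values determined as follow-up on hits from a single-replicate KINOMEscan panel screen.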
row,Compound,Kd
1,COC(=O)c1c(-c2ccccc2)c2cc(C(=O)O)ccc2c(=O)n1Cc1ccccc1,100 nM
2,Cc1ccc(C(=O)Nc2ccc(Nc3ccnc4cc(-c5ccccn5)ccc34)cc2O)cc1.Cl [GW440146],2200 nM
3,O=C(Nc1ccccc1)Nc1cccc(Oc2ccc3nccn3n2)c1,0.94 nM
4,Cc1ccc(NC(=O)Nc2cccc(Cl)c2)cc1-c1ccc(C(=O)Nc2ccncc2)cc1 [GSK1398468],180 nM
5,CC(=O)Nc1nc2cnc(Nc3cc(NC(=O)c4cccc(CCC#N)c4)ccc3C)nc2s1,> 10000 nM
6,CC(C)(C)c1ccc(C(=O)Nc2cn3cc(-c4cccnc4)ccc3n2)cc1,320 nM
7,COC(=O)c1c(-c2ccccc2)c2cc(OC)ccc2c(=O)n1Cc1ccccc1,170 nM
8,Cc1ccc(NC(=O)Nc2cccc(C(F)(F)F)c2)cc1 [GSK955403],240 nM
9,Cc1ccc(NC(=O)Nc2cc(C(C)(C)C)nn2-c2ccccc2)cc1 [GSK1014915],260 nM
10,Cn1ccc2ncnc(Oc3ccc(NC(=O)Nc4ccccc4)cc3)c21,0.6 nM
11,Cc1cccc(-c2nc(-c3ccc(S(C)(=O)=O)cc3)sc2-c2ccnc(NCCc3ccccc3)c2)c1,120 nM

# System: LCK
row,Compound,Kd
1,Cc1ccc(C(=O)Nc2ccc(Nc3ccnc4cc(-c5ccccn5)ccc34)cc2O)cc1.Cl [GW440146],260 nM
2,Cc1ccccc1-n1cnc2c(N)ncnc21 [SKF-97510],> 10000 nM
3,COc1cc2nccc(Nc3ccc(NC(=O)c4ccc(C)cc4)c(O)c3)c2cc1OC.Cl [GW440132],560 nM

# System: T1, LOK
# T1 construct: gene STK10
row,Compound,Kd
1,Cc1nnc(-c2ccc3occ(-c4ccc(S(C)=O)cc4)c3c2)[nH]1 (stereo not shown),> 10000 nM
2,Cn1ccc2ncnc(Oc3ccc(Nc4nc5ccccc5[nH]4)cc3)c21,200 nM
3,Cn1ccc2ncnc(Oc3ccc(NC(=O)Nc4ccccc4)cc3)c21,280 nM
4,COc1cc2ncn(-c3cc(OCC4CCCO4)c(C(N)=O)s3)c2cc1OC (stereo not shown) [GSK204607],100 nM

# System: LTK
row,Compound,Kd
1,O=C1NC(=O)C(N2CCc3ccccc32)=C1c1ccccc1Cl [SB-373598],> 10000 nM
2,Nc1ncnc2[nH]c(-c3ccccc3)nc12 [AH5015],> 10000 nM
3,O=C(O)COc1ncnc2cc(-c3ccc4[nH]ncc4c3)sc12,> 10000 nM

# System: T2, MEK5
# T2 construct: gene MAP2K5
row,Compound,Kd
1,COc1cccc(NC(=O)NC2CCN(c3ccnc(Nc4ccc(F)cc4)n3)C2)c1 (stereo not shown) [GSK1379721],500 nM
2,Cn1cncc1-c1ccc2ncnc(Nc3ccc(OCc4ccccc4)cc3)c2c1 [GW320571],450 nM
3,Cc1ccc(C(=O)Nc2ccc(Nc3ccnc4cc(-c5ccccn5)ccc34)cc2O)cc1.Cl [GW440146],4.7 nM
4,COc1cc2ncnc(Nc3ccc4nc(-c5ccccc5)[nH]c4c3)c2cc1OC.Cl [GW282450],670 nM
5,COc1ccc(CNC(=O)NC2CCN(c3ccnc(Nc4cc(OC)c(OC)c(OC)c4)n3)C2)cc1 (stereo not shown) [GSK1379748],95 nM
6,Cl.NC(=O)c1cccc(Nc2nccc(Nc3ccc(Oc4cccc(Cl)c4)c(Cl)c3)n2)c1 [GW659008],34 nM
7,COc1ccc(Nc2nccc(-c3cccc(NC(=O)c4cc5cc(F)ccc5[nH]4)c3)n2)cc1 [GSK1229782],200 nM
8,Fc1cc(Cl)ccc1Nc1ccnc2cc(-c3ccc(CN4CCCCC4)o3)ccc12 [GW560116],890 nM
9,COc1cc(Nc2nccc(N3CCC(NC(=O)Nc4cc(C)ccc4C)C3)n2)cc(OC)c1OC (stereo not shown) [GSK1379762],53 nM
10,CC(C)(C)c1ccc(C(=O)Nc2cn3cc(-c4cccnc4)ccc3n2)cc1,190 nM
11,Cl.O=C(Nc1cccc(-c2nn3ncccc3c2-c2ccnc(Nc3cccnc3)n2)c1)c1c(F)cccc1F [GSK312879],230 nM
12,COc1cc2nccc(Nc3ccc(NC(=O)c4ccc(C)cc4)c(O)c3)c2cc1OC.Cl [GW440132],8.7 nM
13,COc1cc2ncn(-c3cc(OCC4CCCO4)c(C(N)=O)s3)c2cc1OC (stereo not shown) [GSK204607],81 nM
